High-throughput results: PubChem BioAssay, National Center for Advancing Translational Sciences (NCATS)
Only some compounds are listed: those with a hit (about 19% of all), similar ones and a draw of the others.
IL-1B inflam inh: inhibitors of inflammasome signaling (IL-1 beta secretion); THP-1 LPS/ATP IL-1B secretion, AlphaLISA, 16 h; active compounds read low; activity change, % at 57.5 µM; 360,000 compounds, 4.7% hits; AID 743279; in the data active = activity change below about -50%; inconclusive = mostly about -30% to -49%; note: % is set by controls: 0 for no effect and ±100 for the full control effect
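Secreted IL-1B measured by AlphaLISA bead assay after 16 h compound exposure of THP-1 cells; compounds (final up to 57.5 uM) added 1 h before LPS (250 ng/mL) and ATP (1.25 mM) stimulation; lower signal means less secretion.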
TGFb inhibitor: TGF-b pathway inhibition; HepG2 CAGA-GFP TGF-b/SMAD3 reporter, GFP fluorescence, 18 h; TGF-beta stimulated, 500 pg/mL final; Potency, µM (doses to about 46.1 µM), for the others: at the top dose activity, negative = inhibition, hits mostly inhibitors; 410,000 compounds, 1.2% hits; note: potency is the fitted concentration of half-maximal effect; % is set by controls: 0 for no effect and ±100 for the full control effect; nearly all actives have a fitted effect of over 65% in size
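GFP signal (ex488/em500-530) from TGF-beta-stimulated HEPG2 CAGA-GFP cells, 500 pg/mL final, 18 h at 37 degrees C in DMEM plus 1% FBS, normalized to unstimulated and DMSO-stimulated controls.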
S-ASM inh: human S-ASM enzyme inhibition | P17405 | placental ASM, HMU-PC fluorogenic substrate, 60 min | Potency, µM (highest dose often 57.5 µM), for inactives: top-dose activity change, negative = inhibition, actives largely listed as inhibitors | 340,000 compounds, 0.006% hits; note: potency is the fitted concentration of half-maximal effect
Target sequence (P17405 47-631 limits assumed): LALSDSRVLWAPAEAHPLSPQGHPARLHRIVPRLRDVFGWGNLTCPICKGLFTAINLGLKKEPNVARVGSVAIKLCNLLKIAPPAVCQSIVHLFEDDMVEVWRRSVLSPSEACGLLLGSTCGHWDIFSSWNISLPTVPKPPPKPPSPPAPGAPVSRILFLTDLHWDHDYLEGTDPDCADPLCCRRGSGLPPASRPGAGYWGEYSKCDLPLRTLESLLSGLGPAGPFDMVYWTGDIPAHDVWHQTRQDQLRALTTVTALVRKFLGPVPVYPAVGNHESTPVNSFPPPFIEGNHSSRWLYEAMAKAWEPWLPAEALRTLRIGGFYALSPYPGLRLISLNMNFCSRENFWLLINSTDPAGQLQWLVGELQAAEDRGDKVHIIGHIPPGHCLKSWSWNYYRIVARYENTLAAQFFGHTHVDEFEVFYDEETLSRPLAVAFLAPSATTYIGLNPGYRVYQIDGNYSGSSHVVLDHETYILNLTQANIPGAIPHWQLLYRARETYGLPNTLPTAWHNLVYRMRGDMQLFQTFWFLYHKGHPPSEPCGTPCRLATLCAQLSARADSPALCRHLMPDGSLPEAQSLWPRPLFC
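Human placenta-derived ASM preincubated with compound 10 min at room temperature, then reacted with 9 uM (final) fluorogenic HMU-PC substrate for 60 min at 37 C. Stop solution raises pH to 10; fluorescence read at Ex 386/Em 447 nm.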
DT40 TDP1 no CPT: qHTS for Inhibitors of human tyrosyl-DNA phosphodiesterase 1 (TDP1): qHTS in cells in absence of CPT. DT40 Tdp1-/- hTDP1 cells, no CPT, ATP luminescence, 48 h. Potency, µM (series often up to 46.2 µM), for inactives: at the top dose activity change, negative = growth inhibition, most hits filed as inhibitors. 420,000 compounds, 15% hits; note: potency is the fitted concentration of half-maximal effect; % is set by controls: 0 for no effect and ±100 for the full control effect; nearly all actives have a fitted effect of over 55% in size
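A cellular qHTS used chicken DT40 cells lacking endogenous Tdp1 but carrying stably transfected human TDP1. Compounds were applied without camptothecin, and cell growth kinetics were judged by ATP-dependent luminescence after ≥48 hr.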
HepG2 tox: counter-screen for TGF-b inhibitors: cytotoxicity in HepG2 cells; HepG2 CAGA-GFP viability, ATP luminescence, 18 h; Potency, µM (top dose mostly 46.1 µM), inactives show at the highest dose activity change, negative = cytotoxicity, hits mostly cytotoxic; 410,000 compounds, 0.76% hits; AID 588856; note: potency is the fitted concentration of half-maximal effect
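HepG2 CAGA-GFP cells (1000/well, DMEM with 1% FBS) received compound, then TGF-beta at 500 pg/mL final, and were incubated 18 hours at 37 degrees C. Viability was read by CellTiter-Glo luminescence. Media-only wells were set as complete cell-killing and DMSO as no toxicity.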
TDP1 cell CPT: DT40-hTDP1 cell growth loss with CPT; chicken DT40 Tdp1-/-;hTDP1 cells + 20 nM CPT, ATP luminescence, 48 h; Potency, µM (top dose mostly 46.2 µM), for inactives: top-dose activity change, negative = growth inhibition, usual class: inhibitors; 420,000 compounds, 12% hits; AID 686979; note: potency is the fitted concentration of half-maximal effect; % is set by controls: 0 for no effect and ±100 for the full control effect; nearly all actives have a fitted effect of over 55% in size
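Cell growth measured by CellTiter-Glo luminescence after a minimum 48 h, 37 C compound exposure with 20 nM CPT in Tdp1-knockout DT40 cells stably expressing hTDP1, seeded 400/well; qHTS titration format.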
An asterisk follows results filed as active; ? = inconclusive; / = no result shown. Unless noted, calls come from the whole dose curve; as a rule, active = well fitted curve in the direction sought with a large enough effect; inconclusive = small, poorly fitted or top-dose-only effect, or another doubt; inactive = no such curve, though single readings can be large; an effect the other way counts as inactive or inconclusive.

SMILES | IL-1B inflam inh | TGFb inhibitor | S-ASM inh | DT40 TDP1 no CPT | HepG2 tox | TDP1 cell CPT
O=C1C(Cl)=C(N2CCCC2)C(=O)N1c1ccccc1F | 24.2 | 1.5% | -0.4% | 9.4% | -13.9% | -13.9%
O=c1[nH]c(=O)n([C@H]2C[C@H](O)[C@@H](CO)O2)cc1F | 41.0 | -3.2% | 6.3% | 0.0366µM* | -4.5% | 3.26µM*
C=CCn1c(NC(=O)c2ccccc2Cl)c(C#N)c2nc3ccccc3nc21 | -60.4* | -22.6% | 297.1% | 20.6µM* | -49.2% | 16.4µM*
O=C(Nc1ccccc1)c1cccc(C(=O)Nc2ccccc2)n1 | 3.5 | 1.8% | -1.4% | 3.8% | -3.0% | -19.0%
CC(CCc1ccccc1)N(C)CC(O)c1cccc([N+](=O)[O-])c1 (stereo not drawn) | ? | 14.9% | 0.7% | ? | 21.1% | -27.3%
O=C(Nc1ccc(C(=O)O)cc1)Nc1cccc([N+](=O)[O-])c1 | 24.1 | 0.0% | 3.0% | -17.8% | 1.4% | -8.4%
O=C(/C=C/c1c[nH]c2ccccc12)c1ccccc1 | 4.7 | ? | 106.5% | ? | -8.1% | 20.6µM*
CCN(C(=O)Cn1cc(C(=O)c2ccc(F)cc2)c(=O)c2ccc(C)nc21)c1cccc(C)c1 | / | -31.8% | / | ? | -1.9% | 16.4µM*
Cn1c(SCc2nnc(-c3ccccc3Br)o2)nc2sc3c(c2c1=O)CCC3 | -29.1 | -0.8% | -13.7% | 18.4µM* | -31.0% | ?
CCCCC1=CC2=CC(=O)C(C)(OC(=O)CC)C(=O)C2=CN1CC(C)C (stereo not drawn) | 40.7 | -1.6% | 71.6% | ? | 3.2% | ?
COc1ccc(C2C(C#N)=C(C)NC(C)=C2C#N)c(OC)c1 | 2.0 | -0.2% | 9.5% | 8.6% | -2.3% | 4.3%
COc1ccc(C2C(=O)N(C3CCCCCC3)CC(=O)N2Cc2ccc(C)cc2)cc1 (stereo not drawn) | / | -10.2% | / | 25.9µM* | -0.3% | 23.1µM*
Cc1ccc(C)c(CN2C(=O)c3ccccc3S(=O)(=O)c3ccc(C(=O)N(C)C4CCCCC4)cc32)c1 | / | / | / | 20.6µM* | 1.6% | ?
COc1ccc(NC(=O)c2cccc(N3C(=O)C4C5C=CC(C6CC56)C4C3=O)c2)c(OC)c1 (stereo not drawn) | -8.1 | 0.5% | -0.2% | ? | -2.3% | ?
Cc1noc(C)c1C(=O)Nc1ccccc1C(=O)NCCc1ccccc1 | 31.3 | 8.6% | 1.3% | ? | -0.2% | ?
COc1ccc(-n2cc([N+](=O)[O-])c(=O)c3ccc(Cl)cc32)cc1 | 8.2 | 7.4% | -0.5% | -9.2% | 27.1% | 22.3%
Fc1ccc(-c2nnc(CN3CCN(c4ccccn4)CC3)o2)cc1 | / | -29.4% | / | -14.0% | -4.9% | -3.7%
O=C(Nc1ccccc1)c1cc(C2CCCCN2S(=O)(=O)c2cccs2)on1 (stereo not drawn) | -14.4 | 11.9% | / | ? | -16.7% | -27.1%
CN(C(=O)CSc1nnc(-c2ccc([N+](=O)[O-])cc2)o1)c1ccccc1 | / | -2.4% | / | ? | -9.5% | 16.4µM*
COc1cccc(-c2nnc3n(Cc4ccc(F)cc4)c(=O)c4ccccc4n23)c1 | / | -15.7% | / | ? | 10.6% | ?
CCCCCCCCCc1conc1C(=O)/C=C/c1oc2c(c1C)CCC(C)C2 (stereo not drawn) | -12.9 | / | / | 14.6µM* | / | 20.6µM*
CC(=O)Nc1c(O)[nH]c2ccccc12 | 21.1 | -7.2% | 2.7% | 0.4% | -40.7% | -15.9%
C/C=C/Cn1c(SCc2ccc(Cl)cc2)nc2c1c(=O)[nH]c(=O)n2C | 17.8 | 2.4% | -7.2% | 23.1µM* | -30.2% | 18.4µM*
OCC(O)COc1ccc(Cl)cc1 (stereo not drawn) | / | / | / | -20.6% | / | -16.7%
COc1ccc(C(=O)NCCCNC(=O)c2ccccn2)cc1Br | 20.3 | 0.0% | -2.8% | 1.2% | -6.9% | -14.8%
SMILES | IL-1B inflam inh | TGFb inhibitor | S-ASM inh | DT40 TDP1 no CPT | HepG2 tox | TDP1 cell CPT
Cc1ccc(-c2nnc(NC(=O)Cc3ccc(F)cc3)o2)c(C)c1 | -13.1 | 0.1% | -0.4% | 11.6µM* | -1.0% | 10.3µM*
CCOC(=O)c1cc2c(C)n(-c3ccc(OCC)cc3)c(C)c2cc(C(=O)OCC)c1=O | 6.1 | -8.3% | 5.2% | 16.4µM* | -4.7% | ?
CSc1nc2ncc(C#N)cn2n1 | 4.7 | 4.6% | 4.3% | -15.6% | 3.0% | 4.0%
COc1ccc(OCC(=O)NCCS(=O)(=O)N2CCN(c3cccc(Cl)c3)CC2)cc1 | / | 0.0% | / | ? | -25.1% | ?
COC(=O)Cc1nnc(NC(=O)c2ccccc2)s1 | -13.7 | 6.4% | 4.8% | -27.9% | 7.0% | -8.4%
Cc1cc(C)c2oc(C(=O)N(Cc3cccs3)C3CCS(=O)(=O)C3)cc(=O)c2c1 (stereo not drawn) | -5.2 | -12.3% | -2.5% | ? | -12.8% | ?
O=C1c2ccccc2C(Nc2ccc3c(c2)OCCO3)N1Cc1ccccc1 (stereo not drawn) | -2.7 | -17.2% | -5.6% | 16.4µM* | -18.3% | 29.1µM*
CC1(C)CC[C@]2(CO)CC[C@]3(C)C(=CCC4[C@@]5(C)CC[C@H](O)[C@@](C)(CO)C5CC[C@]43C)[C@@H]2C1 (stereo partly drawn) | 10.3 | -8.5% | -7.3% | ? | -18.0% | ?
COc1cccc(-n2nc(-c3ccnn3-c3ccc(C)cc3)c(=O)n(C)c2=O)c1 | -57.0* | 5.4% | -0.1% | -28.4% | 11.4% | ?
C=C1C(=O)O[C@@H]2[C@H]1CC[C@H](C)[C@]1(O)CCC(=O)[C@@]21C | -68.7* | ? | -0.6% | ? | 4.3% | 23.1µM*
O=c1[nH]c(CCl)nc2cc(-c3ccc(F)cc3)sc12 | -102.1* | ? | 4.1% | 4.11µM* | 11.2µM* | 5.17µM*
O=C1N[C@@H](Cc2ccccc2)COC(=O)[C@H](Cc2ccc(F)cc2)C/C=C\C[C@@H]1CC(=O)N(CCO)Cc1ccccc1 | ? | ? | -13.2% | ? | -8.4% | ?
COc1ccc(OC)c(CNCc2c(C(=O)O)n(Cc3cccc(F)c3)c3cc(OC)ccc23)c1 | / | 0.6% | / | 20.6µM* | -0.1% | ?
O=C(Nc1cc(-c2nc3cc(Cl)ccc3o2)ccc1Cl)c1ccco1 | / | -1.6% | / | / | -8.0% | /
CCCCC1=CC2=C(c3ccco3)C(=O)C(C)(OC(=O)c3ccc(OC)cc3)C(=O)C2=CN1Cc1ccccc1 (stereo not drawn) | 2.9 | ? | 3.3% | 4.61µM* | 6.7% | 5.17µM*
N#Cc1ccc(S(=O)(=O)N2CCc3[nH]c4ccc(F)cc4c3C2)cc1 | ? | 1.6% | -14.1% | ? | 32.1% | ?
O=C(NC1CC1)C1=C[C@H](c2csc3ccccc23)C[C@H](OCCCCO)O1 | -7.4 | 1.0% | 0.4% | -23.4% | -18.0% | -17.6%
Cn1nnnc1NCc1ccccc1F | 10.8 | 1.7% | -5.8% | 1.2% | -0.9% | 7.1%
